Source: PubChem (National Center for Advancing Translational Sciences (NCATS))
NS1 inh – influenza NS1 inhibition | Potency, µM (top dose mostly 46.1 µM), for the others: at the highest dose activity, positive = more growth | actives 0.4% (n = 270,000); calls by dose curve; further: actives are rising curves; nearly all actives have a fitted effect of over 50% in size
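Read-out: OD600 growth recovery of NS1-expressing budding yeast. Cells grown overnight at 30C in -URA glucose medium, washed, resuspended and diluted 1:100 in 2% galactose assay medium, pH 6.0. Same strain lacking NS1 served as positive control.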
RE007 growth inh – less growth of the S. pombe RE007 Vpr strain; actives 0.21% (n = 360,000); AID 651644; Potency, µM (doses to about 92.2 µM), without a hit: top-dose activity change, negative = less growth, hits mostly inhibitors; S. pombe RE007 Vpr strain, BacTiter-Glo ATP luminescence, 24 h; active means well fitted falling curve with a large enough effect; inconclusive means small, poorly fitted or top-dose-only effect; inactive means no such curve, though single readings can be large or run the other way; further: on the % scale 0 is the no-effect control and ±100 the full control effect; nearly all actives have a fitted effect of over 50% in size
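Fission yeast strain RE007, carrying one chromosomally integrated HIV-1 vpr copy, was seeded at OD 0.01 in PMG+AL medium with 23 nL pinned compound. After 24 h at 30 °C and 99% humidity, viability was read by BacTiter-Glo luminescence.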
SARS PLpro yeast – SARS-CoV PLP inhibition in yeast | S. cerevisiae expressing SARS-CoV PLpro, growth rescue | Potency, µM (titrated, usually from 32.9 µM), for the others: at the highest dose activity, positive = growth rescue, most hits filed as activators | actives 0.19% (n = 330,000) | AID 485353; calls by dose curve; further: 0% is about no effect; nearly all actives have a fitted effect of over 55% in size
LmPK inhibitor – LmPK (Leishmania mexicana) enzyme inhibition; actives 0.37% (n = 290,000); purified LmPK, Kinase-Glo ATP luminescence, 1 h; Potency, µM (top dose mostly 57.5 µM), for the others: top-dose activity change, negative = inhibition, usual class: inhibitors; further: on the % scale 0 is the no-effect control and ±100 the full control effect
Target sequence (Q27686 whole entry, looked up): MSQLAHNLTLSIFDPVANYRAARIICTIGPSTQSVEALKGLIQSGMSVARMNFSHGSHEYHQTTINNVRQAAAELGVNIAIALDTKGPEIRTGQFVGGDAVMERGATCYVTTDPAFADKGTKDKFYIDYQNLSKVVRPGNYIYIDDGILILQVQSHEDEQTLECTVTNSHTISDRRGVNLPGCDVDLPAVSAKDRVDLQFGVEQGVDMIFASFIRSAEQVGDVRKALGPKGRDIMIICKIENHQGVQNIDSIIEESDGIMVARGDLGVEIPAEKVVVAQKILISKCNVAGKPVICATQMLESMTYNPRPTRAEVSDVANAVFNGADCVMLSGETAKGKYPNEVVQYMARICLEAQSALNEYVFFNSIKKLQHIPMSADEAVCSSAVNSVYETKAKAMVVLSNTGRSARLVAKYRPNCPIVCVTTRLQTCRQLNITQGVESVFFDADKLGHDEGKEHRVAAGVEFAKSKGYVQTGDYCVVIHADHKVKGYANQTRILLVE
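In 50 mM imidazole pH 7.2 with 7 mM MgCl2, LmPK (0.1 nM) turned over PEP (0.5 mM) and ADP (0.1 mM) for 1 h at room temperature. Luciferase read-out of ATP.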
TbPYK inhibitor – blocks Trypanosoma brucei pyruvate kinase; Potency, µM (series often up to 76.8 µM), inactives show top-dose activity, negative = inhibition, usual class: inhibitors; TbPYK enzyme, Kinase-Glo Plus ATP luminescence, 45 min; actives 0.12% (n = 410,000); AID 624173; further: on the % scale 0 is the no-effect control and ±100 the full control effect; nearly all actives have a fitted effect of over 50% in size
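TbPYK + substrate in 50 mM TEA pH 7.2, 100 mM KCl, 10 mM MgCl2, 0.05% BSA, 0.01% Tween-20; cpd pinned; ADP 130 uM final; 45 min RT; Kinase-Glo Plus 10 min; luminescence endpoint.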
Sm TGR block – inhibitors of Schistosoma mansoni thioredoxin glutathione reductase; Q962Y6; purified TGR, DTNB reduction, TNB absorbance 405 nm; Potency, µM (titrated, usually from 114 µM), without a hit: at the top dose activity change, negative = inhibition, actives largely listed as inhibitors; actives 3% (n = 360,000); AID 485364; further: on the % scale 0 is the no-effect control and ±100 the full control effect; nearly all actives have a fitted effect of over 60% in size
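TGR 20 nM + NADPH 100 uM (dispensed conc.), cpd preinc 15 min RT; start with NADPH (500 uM addition) then DTNB (15 mM addition). Kinetic TNB absorbance, 405 nm filter. Four-parameter Hill fit across titration.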
Starred values were filed as active, the others as inactive; ? = inconclusive; / = not tested or not shown; [ ] = remark or other dose. Most compounds without a hit are left out; they make up all but 3.3% or so of the library. Unless noted, the call rests on the fitted dose curve; in most records, active means well fitted curve in the direction sought with a large enough effect; inconclusive means small, poorly fitted or top-dose-only effect, or another doubt; inactive means no such curve, though single readings can be large; an effect the other way counts as inactive or inconclusive. Potency means the concentration at half of the fitted maximal effect.

SMILES	NS1 inh	RE007 growth inh	SARS PLpro yeast	LmPK inhibitor	TbPYK inhibitor	Sm TGR block
COc1cccc(C2C(C#N)=C(N)Oc3cc(C)n(Cc4ccccn4)c(=O)c32)c1OC (stereo unspecified)	?	19.6%	4.1%	1.6%	-6.7%	-15.8%
CCOc1cc(C=C2C(=O)NC(=O)NC2=O)ccc1OS(=O)(=O)c1ccccc1	-14.9%	4.6%	-1.3%	-1.0%	?	22.4µM*
O=C(NCc1ccccc1)c1ccc2nc(-c3ccco3)c(-c3ccco3)nc2c1	29.7%	-11.9%	5.5%	11.4%	?	1.41µM*
Nc1nc(Sc2c([N+](=O)[O-])cc(C(F)(F)F)cc2[N+](=O)[O-])n[nH]1	2.9%	-9.0%	0.8%	1.1%	-1.0%	7.94µM*
CCOc1cc(CN2CCN(S(=O)(=O)c3ccc(C)cc3)CC2)ccc1OC	/	/	/	/	-3.1%	0.1%
CCC(C)NC(=O)C1CCN(C(=O)c2ccc(-n3ccc4ccccc43)s2)CC1 (stereo unspecified)	/	/	/	/	-6.2%	3.9%
O=C1C=CC(=O)N1c1ccc2c(c1)Cc1cc(F)ccc1-2	/	2.82µM*	/	/	?	/
CCN1CCN(C(=O)C2CCC(=O)N(Cc3cccc(C(F)(F)F)c3)C2)CC1 (stereo unspecified)	3.4%	2.5%	-1.2%	-2.1%	-4.1%	-9.0%
O=C1Nc2ccccc2C(=O)C1(Cl)Cc1ccccc1 (stereo unspecified)	-115.9%	-2.5%	-23.4%	-1.4%	4.47µM*	6.0%
Cc1ccc(S(=O)(=O)NC(=S)NC2CCCCC2)cc1	/	1.4%	-1.9%	5.0%	1.0%	31.6µM*
COc1ccc2nc(NC(=O)c3nc(S(=O)(=O)Cc4ccccc4)ncc3Cl)sc2c1	/	/	/	/	-3.7%	3.9%
CCOc1cc(CNc2ccc(O)cc2)ccc1OCc1ccc(Cl)cc1	/	/	/	/	-27.8%	44.7µM*
COc1ccc(C(=O)N/C(=C/c2ccco2)C(=O)NCc2ccco2)cc1	1.3%	-18.5%	-5.7%	-2.2%	1.4%	?
COC(=O)c1cccc(NC(=S)Nc2ccc(Cl)c(Cl)c2)c1	-84.0%	-16.1%	-2.1%	3.4%	0.9%	22.4µM*
CC(/C=N/NC(=O)c1cccs1)=C\c1ccco1	/	3.0%	-11.3%	-7.8%	-0.7%	31.6µM*
COc1ccccc1C(CC(=O)Nc1nccs1)c1ccco1 (stereo unspecified)	2.6%	-5.0%	5.5%	4.0%	-8.3%	50.1µM*
CS(=O)(=O)N1N=C(c2ccco2)CC1c1ccc(Br)cc1 (stereo unspecified)	0.9%	7.3%	24.3%	-1.3%	1.7%	?
CNc1ccc2nc3ccccc3[n+](C)c2c1	0.5%	?	-5.1%	-18.4%	?	6.31µM*
CC(C)[C@H](NC(=O)CCCn1nnc2ccccc2c1=O)C(=O)O	5.1%	-9.4%	0.3%	0.0%	-12.5%	39.8µM*
COCCCn1c(-c2ccco2)nc2ccccc2c1=O	-8.7%	3.8%	-2.4%	3.1%	-20.0%	0.0%
CCOc1cccc(C2C(C#N)=C(N)Oc3cc(C)oc(=O)c32)c1OCC (stereo unspecified)	0.7%	0.3%	-5.0%	1.1%	-5.6%	0.0%
O=C1/C(=C/c2ccc(Cl)cc2)SC(=S)N1CCC(=O)N1CCCCC1CCO (stereo unspecified)	-1.1%	-13.5%	0.0%	-7.2%	-6.8%	-5.1%
Cc1ccc(NC(=O)Cn2nc3c(cc2=O)CCCC3)cc1Cl	/	/	/	/	3.5%	0.5%
CC1CC2(CCCC2)Nc2ccc(F)cc21 (stereo unspecified)	6.8%	7.3%	7.8%	-0.2%	3.3%	39.8µM*
C=CCn1c(Cc2c[nH]c3ccccc23)n[nH]c1=S	?	6.4%	5.5%	-20.4%	12.6µM*	12.3%
O=C(c1ccco1)N1CCN(C(=O)c2cccc3c2C(=O)N(C2CCCCC2)C3)CC1	-8.7%	-13.3%	6.2%	2.8%	-7.9%	50.1µM*
Cc1nn(C)cc1NC(=O)c1cc2nc(-c3ccco3)cc(C(F)(F)F)n2n1	-1.0%	-23.5%	0.7%	-2.2%	3.8%	6.4%
COc1ccc(C2C(C#N)=C(N)Oc3cc(C)n(Cc4ccco4)c(=O)c32)cc1 (stereo unspecified)	1.5%	-18.9%	9.9%	-3.0%	?	31.6µM*
